Experimental data from the supplement of paper PMC12494721.
Where a name gives a salt, the structure may show the parent alone.

Experiments:
Settings in all cases: incubation time: 27 h, anaerobic, 37 °C;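 for the amine columns active = adjusted P below 0.05 in both replicates with a change the same way and a mean fold change under 0.8 or over 1.25; inactive = the rest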
[1] = test system: Clostridium sporogenes DSM 1664; test: growth (OD595) fold change vs plate DMSO controls (fold change (ratio)); higher = more growth
In short: (§1)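 To obtain OD, 595 nm absorbance readings were blank-subtracted, corrected for compound background using 20 µM compound solutions in water, and multiplied by a calibration factor of 5. They came from 96-well mGAM cultures grown anaerobically for 27 h at 37 °C and shaken before reading. Growth is the fold change relative to the median of plate DMSO controls. Two biological replicates were averaged, and fold changes above 1.5 were set to NA.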

Escherichia coli IAI1 [2] = test: as above
In short: as §1

[3] = test system: Klebsiella aerogenes DSM 30053; test: as above
In short: as §1

[4] = test system: Ruminococcus gnavus DSM 108212; test: as above
In short: as §1

[5] = test system: Klebsiella aerogenes DSM 30053; test: fold change of Histamine concentration vs plate DMSO controls (fold change (ratio)); higher = more amine produced, active = hit call of the paper (significant change in both replicates, either direction)
In short: (§2)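 Extracts of whole anaerobic mGAM cultures were analysed for amines by LC–triple-quadrupole MS with dynamic MRM and external calibration curves, with drift corrected within batch. Four gut strains were grown at 37 °C for 27 h in 80 µL wells with compounds at 20 µM final, sweeteners at 50 µM final. Each value expresses fold change over plate DMSO controls. The average of 2 biological replicates is shown.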

[6] = test system: Clostridium sporogenes DSM 1664; test: fold change of Tryptamine concentration vs plate DMSO controls (fold change (ratio)); higher = more amine produced, active = hit call of the paper (significant change in both replicates, either direction)
In short: as §2

[7] = test system: Ruminococcus gnavus DSM 108212; test: as above
In short: as §2

Escherichia coli IAI1 [8] = test: fold change of Putrescine concentration vs plate DMSO controls (fold change (ratio)); higher = more amine produced, active = hit call of the paper (significant change in both replicates, either direction)
In short: as §2

[9] = test system: Klebsiella aerogenes DSM 30053; test: as above
In short: as §2

Escherichia coli IAI1 [10] = test: fold change of Cadaverine concentration vs plate DMSO controls (fold change (ratio)); higher = more amine produced, active = hit call of the paper (significant change in both replicates, either direction)
In short: as §2

[11] = test system: Klebsiella aerogenes DSM 30053; test: as above
In short: as §2

[12] = test system: Ruminococcus gnavus DSM 108212; test: fold change of 2-Phenylethylamine concentration vs plate DMSO controls (fold change (ratio)); higher = more amine produced, active = hit call of the paper (significant change in both replicates, either direction)
In short: as §2

SMILES | growth [1] | growth (Escherichia coli IAI1 [2]) | growth [3] | growth [4] | fold change of Histamine concentration [5] | fold change of Tryptamine concentration [6] | fold change of Tryptamine concentration [7] | fold change of Putrescine concentration (Escherichia coli IAI1 [8]) | fold change of Putrescine concentration [9] | fold change of Cadaverine concentration (Escherichia coli IAI1 [10]) | fold change of Cadaverine concentration [11] | fold change of 2-Phenylethylamine concentration [12]
CN1[C@@H]2CC[C@H]1C[C@@H](OC(c1ccccc1)c1ccccc1)C2 [Benztropine mesylate] (20 µM) | 1.11 | 0.99 | 0.975 | 1 | 1.09 (inactive) | 1.03 (inactive) | 0.964 (inactive) | 1.03 (inactive) | 1.03 (inactive) | 1.05 (inactive) | 0.995 (inactive) | 1 (inactive)
CCOc1ccccc1OC(c1ccccc1)C1CNCCO1 (stereo not drawn) [Reboxetine mesylate] (20 µM) | 1.03 | 1.16 | 1.07 | 1.08 | 1.01 (inactive) | 0.997 (inactive) | 1.04 (inactive) | 1.03 (inactive) | 1.01 (inactive) | 0.926 (inactive) | 1 (inactive) | 1.03 (inactive)
C[C@H](Cc1cc2c(c(C(N)=O)c1)N(CCCO)CC2)NCCOc1ccccc1OCC(F)(F)F [Silodosin] (20 µM) | 1 | 1 | 1.02 | 1.11 | 0.918 (inactive) | 1.08 (inactive) | 1.01 (inactive) | 0.941 (inactive) | 0.992 (inactive) | 1.02 (inactive) | 1.02 (inactive) | 0.999 (inactive)
CC[C@H](c1ccc(O)cc1)[C@@H](CC)c1ccc(O)cc1 [Hexestrol] (20 µM) | 0.933 | 1.03 | 0.999 | 0.869 | 1.06 (inactive) | 0.609 (active) | 0.789 (active) | 1.05 (inactive) | 1.01 (inactive) | 1.06 (inactive) | 0.989 (inactive) | 0.749 (inactive)
CC(C)NCC(O)COc1cccc2[nH]ccc12 (stereo not drawn) [Pindolol] (20 µM) | 1.03 | 1.13 | 1.01 | 0.881 | 0.989 (inactive) | 1.07 (inactive) | 1.12 (inactive) | 1.18 (inactive) | 1.04 (inactive) | 1.21 (inactive) | 1.15 (inactive) | 1.27 (inactive)
C[C@@H]1C[C@H]2[C@@H]3CCC4=CC(=O)C=C[C@]4(C)[C@@]3(Cl)[C@@H](O)C[C@]2(C)[C@@]1(OC(=O)c1ccco1)C(=O)CCl [Mometasone furoate] (20 µM) | 1.08 | 0.984 | 1.14 | 1.04 | 0.923 (inactive) | 0.991 (inactive) | 0.889 (inactive) | 1.02 (inactive) | 1 (inactive) | 1.03 (inactive) | 1.03 (inactive) | 0.898 (inactive)
C[C@H]1O[C@H](O[C@H]2[C@H](O)[C@@H](O)[C@@H](O[C@@H]([C@H](O)[C@@H](O)C=O)[C@H](O)CO)O[C@@H]2CO)[C@H](O)[C@@H](O)[C@@H]1N[C@H]1C=C(CO)[C@@H](O)[C@H](O)[C@H]1O [Acarbose] (20 µM) | 0.918 | 1.03 | 1.04 | 1.05 | 1.15 (inactive) | 1.02 (inactive) | 0.997 (inactive) | 0.948 (inactive) | 1.07 (inactive) | 1.12 (inactive) | 0.996 (inactive) | 0.978 (inactive)
NCCc1ccc(O)c(O)c1 [Dopamine hydrochloride] (20 µM) | 0.979 | 1.06 | 1.03 | 0.996 | 1.06 (inactive) | 0.994 (inactive) | 1.03 (inactive) | 0.967 (inactive) | 0.996 (inactive) | 0.959 (inactive) | 0.987 (inactive) | 1.05 (inactive)
C=CCOC(Cn1ccnc1)c1ccc(Cl)cc1Cl (stereo not drawn) [Enilconazole] (20 µM) | 1.05 | 0.989 | 0.991 | 0.919 | 0.966 (inactive) | 1.19 (inactive) | 1.15 (inactive) | 0.862 (inactive) | 1.01 (inactive) | 0.939 (inactive) | 1.13 (inactive) | 1.56 (active)
CC(C)(C(=O)O)c1ccc(C(O)CCCN2CCC(C(O)(c3ccccc3)c3ccccc3)CC2)cc1 (stereo not drawn) [Fexofenadine hydrochloride] (20 µM) | 1.1 | 1.02 | 1.09 | 1.19 | 0.876 (inactive) | 1.04 (inactive) | 0.978 (inactive) | 0.971 (inactive) | 0.999 (inactive) | 1.02 (inactive) | 1.01 (inactive) | 0.993 (inactive)
CN(Cc1cc(Br)cc(Br)c1N)C1CCCCC1 [Bromhexine hydrochloride] (20 µM) | 0.942 | 0.985 | 0.971 | 0.937 | 1.06 (inactive) | 1.05 (inactive) | 1 (inactive) | 1 (inactive) | 1.03 (inactive) | 1.06 (inactive) | 0.991 (inactive) | 1.07 (inactive)
CNCC[C@@H](Oc1ccccc1C)c1ccccc1 [Tomoxetine hydrochloride] (20 µM) | 1.11 | 1.01 | 0.98 | 1.1 | 0.978 (inactive) | 1.1 (inactive) | 1 (inactive) | 0.969 (inactive) | 0.968 (inactive) | 0.989 (inactive) | 1 (inactive) | 1.05 (inactive)
CCn1cc(C(=O)O)c(=O)c2ccc(C)nc21 [Nalidixic acid sodium salt] (20 µM) | 1.09 | 0.265 | 0.814 | 1.13 | 1.43 (inactive) | 0.991 (inactive) | 1.02 (inactive) | 0.671 (inactive) | 1.05 (inactive) | 1.69 (inactive) | 0.966 (inactive) | 1.07 (inactive)
CN1C(C(=O)Nc2ccccn2)=C(O)c2sccc2S1(=O)=O [Tenoxicam] (20 µM) | 1.03 | 1.04 | 0.975 | 1.18 | 1.07 (inactive) | 1.01 (inactive) | 1.01 (inactive) | 1.05 (inactive) | 1.01 (inactive) | 1.01 (inactive) | 0.977 (inactive) | 0.959 (inactive)
NC(=O)[C@@H]1CCCN1C(=O)[C@H](Cc1c[nH]cn1)NC(=O)[C@@H]1CCC(=O)N1 [Thyrotropin-Releasing Hormone] (20 µM) | 0.956 | 0.979 | 1.02 | 0.996 | 0.966 (inactive) | 0.998 (inactive) | 1 (inactive) | 1.02 (inactive) | 1 (inactive) | 0.999 (inactive) | 1 (inactive) | 0.998 (inactive)
O=c1oc2cc(O)ccc2s1 [Tioxolone] (20 µM) | 1.04 | 1.01 | 0.979 | 1.07 | 1.02 (inactive) | 1.05 (inactive) | 0.987 (inactive) | 1.02 (inactive) | 0.997 (inactive) | 0.989 (inactive) | 0.987 (inactive) | 0.959 (inactive)
CCC(=O)O[C@@H](O[P@](=O)(CCCCc1ccccc1)CC(=O)N1C[C@H](C2CCCCC2)C[C@H]1C(=O)O)C(C)C [Fosinopril] (20 µM) | 1.01 | 1.09 | 1.05 | 1.08 | 1.06 (inactive) | 0.979 (inactive) | 1.05 (inactive) | 1.3 (inactive) | 1.01 (inactive) | 0.939 (inactive) | 1 (inactive) | 1.08 (inactive)
CC(=O)c1cc2cccc(OCC(O)CNC(C)C)c2o1 (stereo not drawn) [Befunolol] (20 µM) | 0.992 | 1.1 | 0.953 | 0.98 | 1.07 (inactive) | 1.06 (inactive) | 1.02 (inactive) | 1.06 (inactive) | 0.972 (inactive) | 0.997 (inactive) | 0.995 (inactive) | 1.06 (inactive)
CN(C)CCCN1c2ccccc2CCc2ccc(Cl)cc21 [Clomipramine hydrochloride] (20 µM) | 1.07 | 0.978 | 0.972 | 0.705 | 1.04 (inactive) | 1.04 (inactive) | 0.823 (inactive) | 0.997 (inactive) | 1.03 (inactive) | 1.06 (inactive) | 0.985 (inactive) | 0.82 (inactive)
NC(=O)NS(=O)(=O)c1ccc(N)cc1 [Sulfacarbamide] (20 µM) | 0.977 | 1.02 | 0.993 | 0.94 | 1.04 (inactive) | 0.967 (inactive) | 1 (inactive) | 1.01 (inactive) | 1.02 (inactive) | 1 (inactive) | 1.01 (inactive) | 0.972 (inactive)
N=C(N)NCC1COC2(CCCCC2)O1 (stereo not drawn) [Guanadrel sulfate] (20 µM) | 0.98 | 0.972 | 0.986 | 1.16 | 1.04 (inactive) | 1 (inactive) | 1.04 (inactive) | 0.993 (inactive) | 1.04 (inactive) | 0.99 (inactive) | 1 (inactive) | 1.06 (inactive)
COC(=O)[C@@H]1[C@H]2C[C@H]3c4[nH]c5ccccc5c4CCN3C[C@@H]2CC[C@@H]1O [Yohimbine hydrochloride] (20 µM) | 1.02 | 1.06 | 1.04 | 0.793 | 0.982 (inactive) | 1.03 (inactive) | 1.01 (inactive) | 1.05 (inactive) | 1.01 (inactive) | 0.989 (inactive) | 1.02 (inactive) | 1.01 (inactive)
CCOC(=O)C1=C(C)NC(C)=C(C(=O)OC)C1c1cccc([N+](=O)[O-])c1 (stereo not drawn) [Nitrendipine] (20 µM) | 1.04 | 1.01 | 1.02 | 1.06 | 1.08 (inactive) | 0.947 (inactive) | 0.911 (inactive) | 1.09 (inactive) | 0.993 (inactive) | 1.01 (inactive) | 1.01 (inactive) | 0.913 (inactive)
Cc1ncc(CO)c(CO)c1O [Pyridoxine hydrochloride] (20 µM) | 1.06 | 0.974 | 1.06 | 1.01 | 0.916 (inactive) | 1.05 (inactive) | 1.02 (inactive) | 0.925 (inactive) | 0.989 (inactive) | 1.06 (inactive) | 1.02 (inactive) | 1.01 (inactive)
